From PubChem BioAssay AID1159580 (chemical genetic matrix, 2015)
Among all 5,500 compounds or so, about 2,000 (36%) were called active. Roughly 18% stayed inconclusive and do not appear here. No stated cut-off is given here; in the data, active means normalized growth mostly below about 0.91 (no sharp cut-off); inconclusive means no clear call, values can overlap the other calls; inactive means mostly above about 0.92. This is one part of the list.

Test: chemical genetic growth profiling, strain panel (AID 1159580);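 further: tested at 20 µM; growth read once vehicle control cultures reached saturation at 30 °C; 1 = growth at the plate median or of vehicle wells; lower values mean less growth of the strain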
Settings: S. cerevisiae deletion strains, growth OD

Measured: normalized growth

COc1cc(OC)cc(/C(N)=N\O)c1
active: locus YLR113W, strain HOG1, hits give low values 0.847
inactive: locus YAR019C, strain CDC15, hits give low values 0.981 | locus YBL105C, strain PKC1, hits give low values 0.99 | locus YBR135W, strain CKS1, hits give low values 0.986 | locus YBR136W, strain MEC1, hits give low values 0.975 | locus YBR160W, strain CDC28, hits give low values 0.993 | locus YDL017W, strain CDC7, hits give low values 0.989 | locus YDL028C, strain MPS1, hits give low values 0.982 | locus YDL101C, strain DUN1, hits give low values 0.992 | locus YDL108W, strain KIN28, hits give low values 0.982 | locus YDL132W, strain cdc53, hits give low values 0.997 | locus YDL214C, strain PRR2, hits give low values 0.956 | locus YDR052C, strain DBF4, hits give low values 0.991 | locus YDR054C, strain cdc34, hits give low values 0.992 | locus YDR226W, strain ADK1, hits give low values 0.994 | locus YDR477W, strain SNF1, hits give low values 0.958 | locus YER123W, strain YCK3, hits give low values 0.927 | locus YER133W, strain GLC7, hits give low values 0.971 | locus YFL009W, strain cdc4, hits give low values 0.991 | locus YFL029C, strain CAK1, hits give low values 0.975 | locus YFR003C, strain YPI1, hits give low values 0.99 | locus YFR019W, strain FAB1, hits give low values 0.961 | locus YFR028C, strain CDC14, hits give low values 0.994 | locus YGR040W, strain KSS1, hits give low values 0.959 | locus YGR052W, strain FMP48, hits give low values 1.02 | locus YGR092W, strain DBF2, hits give low values 0.943 | locus YHR030C, strain SLT2, hits give low values 0.874 | locus YHR079C, strain IRE1, hits give low values 0.909 | locus YHR082C, strain KSP1, hits give low values 0.994 | locus YHR205W, strain SCH9, hits give low values 0.891 | locus YIL147C, strain SLN1, hits give low values 0.963 | locus YJL095W, strain BCK1, hits give low values 0.875 | locus YJL128C, strain PBS2, hits give low values 0.967 | locus YJL157C, strain FAR1, hits give low values 0.983 | locus YJR016C, strain ILV3, hits give low values 0.997 | locus YJR066W, strain TOR1 (second series), hits give low values 0.929 | locus YJR066W, strain TOR1, hits give low values 0.966 | locus YKL048C, strain ELM1, hits give low values 0.962 | locus YKL067W, strain YNK1, hits give low values 0.961 | locus YKL101W, strain HSL1, hits give low values 0.925 | locus YKL193C, strain SDS22, hits give low values 0.992 | locus YKL203C, strain TOR2, hits give low values 1.01 | locus YLR133W, strain CKI1, hits give low values 0.958 | locus YLR403W, strain SFP1, hits give low values 0.937 | locus YML070W, strain DAK1, hits give low values 0.943 | locus YMR001C, strain CDC5, hits give low values 0.991 | locus YMR205C, strain PFK2 (second series), hits give low values 0.963 | locus YMR277W, strain FCP1, hits give low values 0.997 | locus YNL006W, strain LST8, hits give low values 0.993 | locus YNL020C, strain ARK1, hits give low values 0.959 | locus YNL161W, strain CBK1, hits give low values 0.988 | locus YNL183C, strain NPR1, hits give low values 0.95 | locus YNL207W, strain RIO2, hits give low values 0.988 | locus YNL222W, strain SSU72, hits give low values 0.991 | locus YNL307C, strain MCK1 (second series), hits give low values 0.951 | locus YOL078W, strain AVO1, hits give low values 0.991 | locus YOL136C, strain PFK27, hits give low values 0.955 | locus YOR061W, strain CKA2, hits give low values 0.925 | locus YOR119C, strain RIO1, hits give low values 0.983 | locus YOR231W, strain MKK1, hits give low values 0.904 | locus YOR329C, strain SCD5, hits give low values 0.987 | locus YPL031C, strain PHO85, hits give low values 0.958 | locus YPL153C, strain RAD53, hits give low values 0.943 | locus YPL204W, strain HRR25, hits give low values 0.973 | locus YPL209C, strain IPL1, hits give low values 0.988 | locus YPL256C, strain CLN2, hits give low values 0.891 | locus YPR025C, strain CCL1, hits give low values 0.986 | locus YPR106W, strain ISR1, hits give low values 0.988 | locus YPR111W, strain DBF20, hits give low values 0.986 | strain NNK1, hits give low values 0.992 | strain TSCII, hits give low values 0.996
